Laboratory results from PubChem BioAssay AID602127 (Broad Institute, 2011).
Measured potencies and affinities stand elsewhere. Calls of active or inactive are those of the source.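 Rule for the calls: active = every repeat test judged active, meaning a falling signal with potency within twice the top valid dose; inconclusive = repeat tests disagree on the call; inactive = every repeat test inactive, including signal moving upward.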

molecular target: Cyclin-dependent kinase 2 (Homo sapiens) (UniProt P24941); test: CDK2 kinase inhibitors, off-target check, dose response, selectivity assay for Dyrk1A inhibitor project, biochemical, cherry-picked samples (AID 602127); details: CDK2/cyclin A kinase, ADP-Glo luminescence, 60 min; series mostly up to 10 µM; activity change, negative = inhibition: at the top concentration

Activity change, negative = inhibition, inactive:
c1csc(CNc2ncnc3ccc(-c4ccoc4)cc23)c1 -17.2%, COc1ccc2c(c1)CCc1c-2n[nH]c1C(=O)O 4.31%, COc1cccc(NC(=O)c2sc(NC(=O)c3ccncc3)nc2C)c1 -3.42%, Cc1noc(NS(=O)(=O)c2ccc(NC(=O)c3oc4ccc(Cl)cc4c3C)cc2)c1C -14.5%, CC(=O)Nc1ccc(Nc2cc(C)nc3c(-c4ccccc4)cnn23)cc1 -11.3%, CN(C)c1ccc(-c2nccc(NCc3cccs3)n2)cc1 1.17%, Cc1ccsc1CN(C)c1ncnc2ccc(-c3ccc(CO)o3)cc12 -20.1%, O=C(O)COc1ccc(/C=C/c2nc3ccc([N+](=O)[O-])cc3s2)cc1 7.07%, COc1cc(C(=O)Nc2cccc(-c3nncn3C)c2)cc(OC)c1OC -1.46%, CN(Cc1cccs1)c1ncnc2ccc(-c3ccc4c(c3)OCO4)cc12 -1.32%, Cc1nc(CNc2ncnc3ccc(-c4ccc5c(c4)OCO5)cc23)cs1 1.07%, COc1cccc(Nc2ncnc3sc(C)cc23)c1 -4.69%
